Bioassay records: PubChem BioAssay, National Center for Advancing Translational Sciences (NCATS)
D1 potentiator: human D1 dopamine receptor positive modulation. HEK293 TREx D1 cells, calcium flux, dopamine EC20 potentiation. 360,000 compounds, 0.036% hits. P21728. potentiation, % at 10 µM. AID 504651; in the data active = potentiation above about 30%; also: 0% is about no effect
TRHR PAM: TRH receptor (human) allosteric enhancement; 360,000 compounds, 0.66% hits; AID 493056; enhancement, % at 2 µM; TRHR cells, fluo-8 calcium fluorescence, EC20 TRH enhancement; in the data active = enhancement above about 30%; also: 0% is about no effect
Target sequence (P34981 whole entry, looked up): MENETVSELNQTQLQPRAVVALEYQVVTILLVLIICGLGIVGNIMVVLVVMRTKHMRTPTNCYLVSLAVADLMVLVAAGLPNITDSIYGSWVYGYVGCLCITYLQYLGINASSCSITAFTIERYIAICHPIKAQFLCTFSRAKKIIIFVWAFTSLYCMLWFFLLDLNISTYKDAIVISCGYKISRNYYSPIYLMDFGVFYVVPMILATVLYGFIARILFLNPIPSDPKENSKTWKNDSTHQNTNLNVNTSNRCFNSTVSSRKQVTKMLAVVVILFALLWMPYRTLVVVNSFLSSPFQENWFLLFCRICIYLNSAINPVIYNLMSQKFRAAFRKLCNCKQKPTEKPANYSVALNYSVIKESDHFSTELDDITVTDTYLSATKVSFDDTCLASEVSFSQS
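Enhancer read-out: after compound pinning and an initial kinetic agonist-mode read, an EC20 of TRH (10 nM final) was injected and fluo-8 calcium signal (Ex 480/Em 530) followed at 1 s/cycle for 100 cycles in TRHR-expressing cells.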
D1 antag: human D1 dopamine receptor antagonism; AID 504652; P21728; HEK293 TREx D1 cells, calcium flux, dopamine EC80; active compounds read low; 360,000 compounds, 3.2% hits; activity change, negative = inhibition, % at 10 µM; in the data active = activity change below about -30%; also: % is scaled to controls: 0 for no effect and ±100 for the full control effect
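Using tetracycline-induced force-coupled D1 Hek293 cells and a calcium dye, signals were followed for 180 s after compound, then for 180 s after EC80 dopamine, to detect inhibitors.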
D1 agonist: human D1 receptor agonism; HEK293 T-REx D1 cells, calcium flux, agonist mode; activation, % at 2 µM; 360,000 compounds, 1% hits; also: 0% is about no effect
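Tetracycline-induced HEK293 TREx D1 cells, force-coupled to calcium signalling, were dye-loaded with a no-wash calcium kit. Compound was pin-added after a 10 s baseline. Fluorescence was read kinetically at 1 cycle/s for 180 s, with calcium rises flagged as agonism.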
TRHR agonist: activates the human TRH receptor. activation, % at 2 µM. TRHR cells, calcium flux fluo-8, FDSS agonist mode. P34981. AID 493084. 360,000 compounds, 0.18% hits; also: 0% is about no effect
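TRHR-expressing cells loaded with fluo-8 calcium dye; 23 nL library compound pin-transferred, kinetic FDSS fluorescence (Ex 480/Em 530) recorded about 180 s for agonist-induced calcium release, before a 10 nM TRH EC20 addition for potentiator mode.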
Numbers without * were called inactive; . = not tested or not shown; ! = repeats disagree. The list is not random: actives were taken first. Their share in the collection is about 4.7%. Rule as the data show it, unless noted: active = activation above about 30%; inactive = the rest.

SMILES	D1 potentiator	TRHR PAM	D1 antag	D1 agonist	TRHR agonist
Cc1onc(-c2ccccc2)c1C(=O)N/N=C/c1ccccc1OC(C)C	-4.0	-6.3	-31.5*	3.7	-0.2
Cc1cc(Nc2ccccc2)c2c([N+](=O)[O-])cc(C)c(C)c2n1	-5.5	39.1*	-1.8	3.3	-1.1
O=C(O)c1ccccc1-c1nnc2c(Cl)cc(C(F)(F)F)cn12	-2.8	6.9	-37.7*	0.7	0.6
O=S1(=O)CC/C(=N/Nc2ccc(C(F)(F)F)cn2)c2cc(F)ccc21	10.9	16.7	-51.6*	-0.4	0.8
COC(=O)c1ccc(OC)c(Cn2c(=O)n(-c3cccc(Cl)c3)c(=O)c3c4c(sc32)CN(C(C)=O)CC4)c1	-0.3	1.9	-39.8*	12.4	-0.4
COc1ccc(C(=O)c2cn(Cc3ccccc3)c3ccccc3c2=O)cc1OC	0.2	47.8*	-33.4*	1.0	-0.4
COc1ccc(Nc2nc(-c3cccs3)cs2)c(OC)c1	-9.6	2.5	10.4	2.7	0.0
CCCNC(=O)CCc1nnc2ccc(N3CCN(c4cccc(OC)c4)CC3)nn12	-3.3	1.4	4.9	-0.5	-0.4
COc1ccccc1-c1nn2c(=O)cc(CN3CCN(C(=O)/C=C/c4ccccc4)CC3)nc2s1	-0.8	-4.9	1.3	1.4	-0.5
CCOC(=O)c1ccc(NC(=S)NCCc2ccccc2)cc1	-6.6	-0.3	-38.3*	27.6	0.9
CNC(=O)COC(=O)c1ccccc1C(=O)c1ccc(Cl)c([N+](=O)[O-])c1	-5.4	-6.8	-12.9	0.8	-0.6
CCOc1ccc(C(=O)N(Cc2nc(-c3cccc(C)c3)no2)C(C)C)cc1	1.4	11.8	-16.7	47.3*	-0.9
CC(C)CC(=O)Nc1nnc(S(=O)(=O)N(C)Cc2ccc(Cl)cc2)s1	-2.5	5.3	1.9	4.3	0.5
Cc1nn(-c2ccc(Br)cc2)c(=O)c2ccccc12	-12.2	3.8	-4.7	6.8	-0.9
COc1cccc(-c2nnc3n(Cc4ccc(C)cc4)c(=O)c4ccccc4n23)c1O	1.9	0.8	3.3	2.7	0.0
Cc1ccccc1CN(C)C(=O)COC(=O)CSc1ccc([N+](=O)[O-])cc1	-5.3	1.3	-32.8*	14.4	-0.1
NS(=O)(=O)c1ccc(CCNCc2cc(Br)ccc2OCc2ccccc2)cc1	-0.8	-2.8	-34.1*	34.2*	0.2
CN(C)S(=O)(=O)c1ccc2c(c1)C(=O)c1cc(S(=O)(=O)N(C)C)ccc1CC2	-4.7	-6.2	.	-1.3	0.0
CCCCn1c(C)cc2c(c1=O)C1O[C@](CCCC)(Cc3cc(C#N)ccc31)O2	-2.2	-0.2	-5.3	0.5	0.3
CCCCCC(=O)Nc1cccc(S(=O)(=O)NC2=NCCCCC2)c1	1.9	3.3	-24.0	0.6	0.6
COc1cc(NC(=O)c2oc3c(c2C)-c2nn(Cc4cccc(Cl)c4)cc2CC3)cc(OC)c1	-2.2	-1.4	-30.7*	0.5	-0.1
O=C(CCn1c(=O)c2ccccc2n(CC(=O)Nc2cccc(F)c2)c1=O)NCCc1ccccc1	5.0	2.7	-14.6	1.0	-1.1
CCOC(=O)N1CCN(C(=O)c2c[nH]c3ccc(S(=O)(=O)N(C)c4cccc(C)c4)cc3c2=O)CC1	-2.8	-1.3	-12.9	4.7	5.7
O=[N+]([O-])c1cccc(S(=O)(=O)N2CCCCC2)c1	-3.0	3.1	41.3	0.5	0.0
COc1cc(NC(=O)c2noc3c2CC(C)CC3)c(OC)cc1Cl (centres undefined)	4.1	-1.7	0.9	1.6	0.4
SMILES	D1 potentiator	TRHR PAM	D1 antag	D1 agonist	TRHR agonist
COc1cccc(NC(=O)CCS(=O)(=O)c2ccc3c(c2)oc(=O)n3C)c1	2.3	7.3	-30.0*!	3.4	0.3
CCCCOC(=O)c1ccc(OC(=O)c2sc3ncn(Cc4cccc(F)c4)c(=O)c3c2C)cc1	-1.1	17.4	4.0	-0.3	0.2
COc1cc(F)cc(F)c1[S+](=O)([O-])N1CCN([S+](=O)([O-])c2ccc3c(c2)OCCO3)CC1	-6.4	0.7	-15.8	11.4	2.0
O=c1oc2c(CN3CCCC3)c(O)ccc2cc1-c1ccccc1	-0.6	-3.6	5.0	4.4	6.5
COc1ccc(-c2cc(C(=O)OCC(=O)Nc3ccc4c(c3)OCO4)c3ccccc3n2)cc1	-7.5	-5.3	-14.3	1.8	0.7
O=C(COc1ccc(Br)cc1)NCCN1CCCC1	-6.8	30.5*	9.1	0.2	0.4
COc1ccc(-c2nc(SCC(=O)Nc3ccccc3)c(-c3ccc(F)cc3)[nH]2)cc1OC	-5.5	7.4	-47.1*	-0.2	1.7
CC(=O)N1c2ccc(S(=O)(=O)N3CCC(C(=O)N4CC(C)CC(C)C4)CC3)cc2CC1C (centres undefined)	-2.1	1.3	4.7	-0.1	-1.5
Cc1cc2c(s1)c1cnn(Cc3ccc(C(=O)O)cc3)c(=O)c1n2C	5.0	8.0	-4.8	6.9	-0.5
O=C(CN1CCCN(S(=O)(=O)c2ccc(Br)cc2)CC1)Nc1ccc2c(c1)OCO2	-14.8	-5.5	-49.2*	-0.2	-0.5
O=C(Nc1cccc(Cl)c1)c1c(NC(=O)C(F)(F)F)sc2c1CCCC2	-2.8	-7.9	-34.6*	16.3	4.7
CN(NC(=O)Nc1ccc(Cl)cc1)c1c(Cl)c(Cl)nn1C	-2.7	0.4	-40.5*	10.2	-1.0
C/C(=N\Nc1nccnc1Cl)c1ccc([N+](=O)[O-])cc1	-4.8	0.6	-61.1*	0.3	-0.9
Cn1c(CCN2CCN(c3ccccn3)CC2)nc2cc(NS(=O)(=O)c3ccccc3)ccc21	-12.7	-1.9	-32.0*	6.8	0.1
C/C(CC(=O)Nc1ccc(C)c(Cl)c1)=N\NC(=O)c1cccc(O)c1	-1.3	31.6*	0.1	0.7	0.3
Cc1csc2nc(COc3ccc(NC(=O)C(C)C)cc3)cc(=O)n12	-0.1	2.6	-7.1	1.2	0.0
Cc1nnc(SC(C)C(=O)Nc2ccc(S(=O)(=O)N3CCCCC3)cc2)s1 (centres undefined)	-7.7	-4.8	-10.2	6.0	0.5
O=C1c2cccc3cccc(c23)C(=O)N1c1ccc(O)cc1	-3.1	2.5	-1.1	3.1	0.3
COC(=O)c1ccccc1NC(=O)Cc1noc2ccc(C)cc12	-3.9	9.9	-21.5	-0.9	0.0
CCOC(=O)c1c(C)[nH]c(C(=O)N(C)CC(=O)Nc2ccc(OC)cc2)c1C	4.4	7.3	-67.6*	1.3	-0.3
CN(C)S(=O)(=O)c1ccc(C(=O)OCC(=O)Nc2cccnc2Cl)cc1	2.8	-5.3	-33.2*	7.9	0.6
